Only some compounds are listed: those with a hit (about 3.7% of all), similar ones and a draw of the others.
ELG1 DNA repair = ELG1-dependent DNA repair inhibition; actives 2.3% (n = 330,000); Potency, µM (doses to about 46.1 µM), inactives show at the top dose activity change, negative = inhibition, actives largely listed as inhibitors; HEK293T ELG1-luciferase reporter, luminescence, 16 h; DNA damage induced by 5-fluorouridine; further: on the % scale 0 is the no-effect control and ±100 the full control effect; nearly all actives have a fitted effect of over 55% in size
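Overnight (16 hr) co-exposure of 2,000 cells/well to 5-fluorouridine and compound at 37 °C preceded detection. Luciferase was quantified via ONE-Glo luminescence; loss of signal denotes inhibition.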
Nrf2 activator = Nrf2 pathway activation; Potency, µM (series often up to 46.1 µM), for inactives: at the top dose activation, most hits filed as activators; AID 624171; AREc32 ARE-luciferase reporter (MCF7-derived line), luminescence, 24 h; actives 0.31% (n = 410,000); further: % of control where 0% means no effect; nearly all actives have a fitted effect of over 65% in size
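Luminescent ARE reporter assay in AREc32_Fluc cells: overnight plating at 37 deg C, 24 hr compound incubation, Steady-Glo added, 30 min RT before reading.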
A549 tox = counter-screen for Nrf2 inhibitors: cytotoxicity in A549 cells | Potency, µM (titrated, usually from 46 µM), without a hit: at the highest dose activity change, negative = cytotoxicity, actives largely listed as inhibitors | A549 ARE-Fluc cells, CellTiter-Fluor viability, 18-24 h | AID 504648 | actives 0.16% (n = 390,000); further: on the % scale 0 is the no-effect control and ±100 the full control effect
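A549 ARE-Fluc cells in 5% FBS OPTI-MEM, 5000 cells/well, rested 2 h then exposed to compounds in concentration-response for 18-24 h at 37 °C. Viability by CellTiter-Fluor fluorescence (Ex 405/Em 525) after 30 min; luciferase luminescence (BugLite, 15 min, RT) read afterwards.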
Nrf2 inh = inhibitors of Nrf2 signaling. A549 ARE-Fluc reporter, luciferase luminescence, 18-24 h. Potency, µM (top dose mostly 46 µM), without a hit: at the top dose activity change, negative = inhibition, actives largely listed as inhibitors. actives 2.1% (n = 360,000). AID 504444; further: on the % scale 0 is the no-effect control and ±100 the full control effect; nearly all actives have a fitted effect of over 60% in size
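Reporter: ARE-Fluc in A549. Exposure: 18-24 h, 37 °C, 5% CO2, 5% FBS OPTI-MEM. Readouts: fluorescent cytotoxicity (CellTiter-Fluor), then luminescent Nrf2 signal after BugLite.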
Numbers without * were called inactive; ? = inconclusive; . = no result shown. The call rests on the fitted dose curve; in most records, active means well fitted curve in the direction sought with a large enough effect; inconclusive means small, poorly fitted or top-dose-only effect, or another doubt; inactive means no such curve, though single readings can be large; an effect the other way counts as inactive or inconclusive. Potency means the concentration at half of the fitted maximal effect.

SMILES	ELG1 DNA repair	Nrf2 activator	A549 tox	Nrf2 inh
O=C(NN=C1C2CC3CC(C2)CC1C3)c1ccncc1	4%	0%	-4%	12%
CC1CCN(C(=O)CSc2nc(-c3ccc(C(C)C)cc3)no2)CC1	.	7%	-17%	?
O=c1cc2oc3cc(O)c(O)cc3c(-c3ccccc3[N+](=O)[O-])c-2cc1O	21µM*	0%	5.2µM*	3.3µM*
c1csc(C2=Nn3c(nnc3-c3ccncc3)SC2)c1	1.1µM*	3%	-4%	16µM*
CCc1c(C)nc2nc(-c3ccccc3)nn2c1NCc1ccc(C)cc1	.	-2%	-11%	18µM*
O=C(Nc1ccc(-c2nc3ccccc3o2)c(O)c1)c1cc(-n2cnnc2)ccc1Cl	21µM*	2%	.	10µM*
Nc1c(Cl)cnn(-c2ccccc2)c1=O	.	2%	6%	3%
COc1cccc(C(c2sc3nc(-c4ccco4)nn3c2O)N2CCN(c3ccccc3F)CC2)c1 (stereo not given)	.	0%	-2%	.
C/C(=N\NC(=O)c1nnn(-c2nonc2N)c1CN(C)c1ccccc1)c1ccccc1O	?	-1%	-18%	8.2µM*
COc1cc(NS(=O)(=O)c2c(C)nc3sc(C)c(C)n3c2=O)cc(OC)c1	.	0%	3%	22%
Cc1csc(=Nc2c(C)n(C)n(-c3ccccc3)c2=O)n1Cc1ccccc1	-25%	2%	10%	?
O=C(Nc1c(C(=O)N2CCN(c3ccccc3F)CC2)oc2ccccc12)c1ccc(Br)o1	.	1%	-9%	23µM*
C=C1c2nc3ccccc3n2C=C(c2ccc(C)cc2)N1c1ccccc1	.	9%	-1%	5%
Cc1ccc(NC(=O)c2ccc(=O)[nH]c2)cc1S(=O)(=O)N1CCCCCC1	16µM*	3%	2%	-17%
COC(=O)c1cc2c(=O)c3ccccc3oc2nc1C	?	7.9µM*	0%	?
CCS(=O)(=O)c1ncc(Cl)c(C(=O)N2CCN(c3cccc(Cl)c3)CC2)n1	.	-6%	?	23µM*
CCOC(=O)c1sc2nc(C)nc(NCc3ccccc3OC)c2c1C	?	0%	-11%	21µM*
O=C(NCc1ccco1)C(c1ccccc1)N(Cc1ccccc1)C(=O)Cn1nnc2ccccc21 (stereo not given)	18µM*	0%	2%	-15%
Cc1ccc(OCc2nnc(SCC(=O)N3C(C)CCCC3C)o2)cc1 (stereo not given)	4%	1%	7%	7%
CC(C)N1CCC(C)(C(=O)Nc2cc(-c3ccccc3)nn2C)C1 (stereo not given)	.	4%	.	.
Nc1ccc(CSc2ccc(Cl)cc2)c(Cl)c1	.	9%	6%	27%
CN(C(=O)CSc1nc2ncccc2o1)c1ccc(F)cc1	.	7%	-2%	-2%
CCOC(=O)N1CCN(C(=O)c2cc3cc(Cl)ccc3[nH]2)CC1	15%	4%	-2%	-28%
NC(=O)[C@@H]1CC2(CC(c3cccc(NC(=O)COc4ccc(Cl)cc4)c3)=NO2)CN1C(=O)COc1ccc(Cl)cc1 (stereo not given in full)	?	-3%	-18%	?
COc1ccc(CC(=O)Nc2cccc(-c3nnc(-c4ccc(C)cc4)o3)c2)cc1OC	12µM*	1%	-26%	?
SMILES	ELG1 DNA repair	Nrf2 activator	A549 tox	Nrf2 inh
COc1cccc(-n2nnc(S(=O)(=O)c3ccc(C)cc3)c2N)c1	?	0%	13%	5%
COc1cc2c(cc1OC)C1=C(C#N)CN(C3CCCCC3)CN1CC2	?	6%	3%	-16%
N=c1ccn(Cc2ccc(Cl)cc2)cc1	5.2µM*	0%	?	.
COc1ccc(N(C)C(=O)c2cc(S(=O)(=O)N3CCc4ccccc43)cn2C)c(OC)c1	.	0%	?	18µM*
CCOC(=O)C1(C)C=C(Nc2cccc(C)c2)C(=O)N1c1ccccc1 (stereo not given)	.	0%	12%	-21%
C=CCN(c1ccccc1)S(=O)(=O)c1cccc(C(=O)NC2CCN(Cc3ccccc3)CC2)c1	-29%	0%	?	?
CCN1C[C@@H]2[C@@H]3C(=O)N(C)C(=O)[C@@H]3[C@](Cc3ccccc3)(C1=O)N2C(=O)c1ccc(C(C)(C)C)cc1	.	0%	-17%	-15%
COc1ccc(-c2csc(NC(=O)C3CCN(C(=O)c4ccc(F)cc4)CC3)n2)cc1OC	15µM*	0%	-8%	?
Cc1cccc(CSC2=CS(=O)(=O)c3ccccc3N2)c1	-2%	0%	0%	?
O=[N+]([O-])c1ccc(/C=C/c2ccc3cccc([N+](=O)[O-])c3n2)cc1	10%	?	-5%	-14%
CC(=O)NC(c1ccccc1)c1nc(-c2cccnc2)cs1 (stereo not given)	.	0%	.	.
COc1ccc(NS(=O)(=O)c2cccc(NC(=O)CCC(=O)c3ccc(Cl)cc3)c2)cc1	?	9%	-28%	21µM*
COc1ccc2c(Sc3ccc(Cl)cc3)c(C(=O)NCCCN3CCCCC3)[nH]c2c1	.	-3%	2%	?
Cc1ccc(S(=O)(=O)N[C@H](C(=O)OCC(=O)NC(=O)c2cccn2C)C(C)C)cc1	.	3%	20%	?
Cc1ccc(Cn2ncc3c(N4CCN(Cc5ccc(Cl)cc5)CC4)ncnc32)cc1	5.8µM*	1%	-14%	8.2µM*
O=C1c2ccccc2C(=O)C1(c1ccccc1)N1CCN(c2cccc(Cl)c2)CC1	.	-1%	3%	18%
CC1CC(C)CN(C(=O)C(NS(=O)(=O)c2ccc(Br)s2)c2ccccc2)C1 (stereo not given)	-15%	6%	-3%	-27%
C=CC[C@@H](CC(=O)N(CCO)Cc1ccccc1)C(=O)N[C@@H](COC(=O)[C@H](CC=C)CC(=O)OC(C)(C)C)Cc1c[nH]c2ccccc12	?	-5%	?	23µM*
CN(CCc1ccccc1)C(=O)c1cccc(NC(=O)Cc2cccc(NC(=O)C3CCCN(C(=O)C4CCCCC4)C3)c2)c1 (stereo not given)	.	6%	-9%	?
Cc1cc(-c2ccc(S(=O)(=O)Nc3cccc(Cl)c3C)cc2)on1	.	-1%	-10%	?
CN(Cc1ccccc1)C(=O)c1cccc(NC(=O)C2CCCN(C(=O)OC(C)(C)C)C2)c1 (stereo not given)	26µM*	-1%	-3%	?
CCOc1ccc(CCNC(=O)Cn2c(C)c3cnn(-c4ccccc4)c(=O)c3c2C)cc1	.	0%	3%	-17%
O=c1c(Cl)c(Cl)cnn1Cc1ccccc1Cl	10µM*	?	-3%	10%
CCCCn1c(=O)[nH]c(=O)c2c1nc(-c1ccc(OCCC)c(OCC)c1)n2CCOC	6.5µM*	0%	1%	?
O=S(=O)(NC1CC1)c1ccc(S(=O)(=O)N2CCCc3ccccc32)cc1	?	0%	-16%	23µM*
O=C(Nc1ccc(F)c(Cl)c1)c1nsc(Cl)c1Cl	?	3.2µM*	-2%	4%
CC(C)(C)c1ccc(C(=O)Nc2ccc(Oc3cccnc3)nc2)cc1	2.1µM*	3%	-2%	1%
COC(=O)c1sc2cccc(F)c2c1S(=O)(=O)NCc1ccc(Cl)cc1	.	11µM*	-1%	-19%
COc1ccc(CCNC(=O)c2cc(-c3cc(C)ccc3O)n[nH]2)cc1OC	23µM*	4%	2%	-9%
O=S(=O)(c1ccc2c(c1)OCCO2)N1CCN(S(=O)(=O)c2ccc3nc(Cl)c(Cl)nc3c2)CC1	.	.	-5%	-16%

Screening data (PubChem BioAssay)
